Screening data: PubChem, National Center for Advancing Translational Sciences (NCATS)
Sfp PPTase inh = blocks B. subtilis Sfp PPTase activity; Potency, µM, without a hit: largest response in the series, negative = inhibition, usual class: inhibitors; AID 1490; 3.5% of 310,000 active; Q9F4F7; Biochemical Sfp PPTase activity, qHTS;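 also: the enzyme is Sfp with the accession as filed and its product quenches rhodamine fluorescence; 0% = enzyme reaction without inhibitor and -100% = no enzyme wells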
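Fluorescence-quenching assay with 15 nM Sfp, 5 uM rhodamine-CoA and 12.5 uM BHQ-2-labelled ybbR peptide in pH 7.6 Hepes/MgCl2 buffer. Enzyme was pre-incubated with compound for 15 min at room temperature. Rate was taken from the 30-min fluorescence change (525/598 nm).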
BAZ2B inh = inhibitors of human BAZ2B bromodomain; Q9UIF8; AlphaScreen BAZ2B-H3K14Ac peptide displacement; AID 504333; 4.4% of 360,000 active; Potency, µM (titrated, usually from 114 µM), inactives show top-dose activity change, negative = inhibition, actives largely listed as inhibitors; also: % is scaled to controls: 0 for no effect and ±100 for the full control effect; nearly all actives have a fitted effect of over 60% in size
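AlphaScreen luminescence quantifies BAZ2B engagement of H3K14Ac peptide; the protein and biotinylated peptide are both at 50 nM final, buffer PBS pH 7.4 with 0.01% Tween-20, all steps at room temperature.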
PLK1 PBD inh = PLK1 (human) polo-box domain binding inhibition | P53350 | Plk1 PBD binding of FITC phosphopeptide, fluorescence polarization | Potency, µM, for inactives: max response, negative = inhibition, most hits filed as inhibitors | 2.8% of 360,000 active | AID 720504; also: series mostly up to about 57 µM; % is scaled to controls: 0 for no effect and ±100 for the full control effect; nearly all actives have a fitted effect of over 65% in size
HP1b binding inh = inhibitors of HP1-beta chromodomain binding to methylated histone tails. 0.56% of 390,000 active. Potency, µM (series often up to 114 µM), for the others: at the top dose activity change, negative = inhibition, most hits filed as inhibitors. AlphaScreen HP1-beta / biotin-H3K9me3 peptide binding. P83916; also: nearly all actives have a fitted effect of over 70% in size
Target sequence (P83916 whole entry, looked up): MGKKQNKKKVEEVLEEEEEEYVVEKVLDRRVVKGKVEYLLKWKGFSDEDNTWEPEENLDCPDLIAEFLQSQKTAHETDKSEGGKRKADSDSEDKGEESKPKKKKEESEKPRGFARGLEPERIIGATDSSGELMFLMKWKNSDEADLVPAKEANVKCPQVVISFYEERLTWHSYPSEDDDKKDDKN
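Compound inhibition of the preformed complex between 50 nM HP1-beta and 50 nM biotinylated H3K9me3 peptide was read by AlphaScreen. Buffer was PBS pH 7.4 with 0.01% Tween-20. Incubations ran 30 min at room temperature, with 10 ug/mL donor/acceptor beads.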
JMJD2A Tudor = blocks the human JMJD2A Tudor domain. Potency, µM (top dose mostly 114 µM), for inactives: at the top dose activity change, negative = inhibition, actives largely listed as inhibitors. AID 504339. O75164. 4.4% of 390,000 active. AlphaScreen JMJD2A-Tudor / H3K4me3 peptide binding; also: % is scaled to controls: 0 for no effect and ±100 for the full control effect; nearly all actives have a fitted effect of over 50% in size
G9a block = blocks human histone lysine methyltransferase G9a. G9a H3K9 monomethylation, AlphaScreen, 2 h. Potency, µM (series often up to 102 µM), for inactives: at the highest dose activity, negative = inhibition, hits mostly inhibitors. 8.8% of 350,000 active. AID 504332; also: % is scaled to controls: 0 for no effect and ±100 for the full control effect; nearly all actives have a fitted effect of over 75% in size
Target sequence (Q96KQ7 913-1193 limits assumed): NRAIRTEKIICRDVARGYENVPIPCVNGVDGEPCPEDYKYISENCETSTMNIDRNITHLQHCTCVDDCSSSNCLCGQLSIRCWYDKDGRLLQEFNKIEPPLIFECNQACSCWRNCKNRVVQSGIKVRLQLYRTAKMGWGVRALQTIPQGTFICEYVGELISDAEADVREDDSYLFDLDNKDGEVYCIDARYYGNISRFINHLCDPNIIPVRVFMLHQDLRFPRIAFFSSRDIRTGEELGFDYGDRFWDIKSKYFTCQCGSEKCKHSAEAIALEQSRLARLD
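G9a (20 nM) preincubated 15 min RT with compounds, then 500 nM biotinylated H3K9 peptide and 20 uM SAM added; 2 h RT reaction. Monomethyl-H3K9 product detected by AlphaScreen with anti-H3K9me1 antibody, streptavidin donor and anti-rabbit IgG acceptor beads.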
* marks the source's active call; other numbers are inactive results; u = inconclusive; x = not tested or not shown; [ ] = another dose, or the depositor's remark. A selection: hits, their analogues and other compounds. The true share with any hit is near 12%. Calls follow the shape of the dose curve; as a rule, active = well fitted curve in the direction sought with a large enough effect; inconclusive = small, poorly fitted or top-dose-only effect, or another doubt; inactive = no such curve, though single readings can be large; an effect the other way counts as inactive or inconclusive. Potency is read from the fitted curve at half-maximal effect.

SMILES | Sfp PPTase inh | BAZ2B inh | PLK1 PBD inh | HP1b binding inh | JMJD2A Tudor | G9a block
CCn1c2ccccc2c2cc(NC(=O)COC(=O)c3cc(Cl)c(N)cc3OC)ccc21 | u | -10.7% | -1.1% | 28.0% | -9.6% | -16.3%[59 µM]
CC(C)OC(=O)c1c(NS(=O)(=O)c2ccccc2)sc2c1CCCC2 | -14.5% | 5.4% | 2.67µM* | -15.0% | u | -5.1%[59 µM]
COc1ccc(NC(=S)Nn2cnnc2)cc1OC | 20µM* | -32.7% | 15µM* | u | 17.8µM* | 3.98µM*
Cc1cc2c(NCCc3ccccc3)ncnc2s1 | -6.3% | u | 3.0% | 34.3% | 3.5% | 50.1µM*
CCOC(=O)c1ccc(NC(=O)C(CC)Sc2nnc3c4ccccc4n(C)c3n2)cc1 (stereo not given) | x | 15.0% | x | 78.3% | -13.1% | 12.8%[59 µM]
CC1=NOC(=O)/C1=C/c1ccc(O)c(Cl)c1 | -34.7% | 50.1µM* | u | 9.9% | -17.4% | 50.1µM*
CSc1nc(NCc2ccccc2)c2c3c(sc2n1)CN(C)CC3 | u | -13.8% | -11.3% | -2.1% | u | 39.8µM*
S=c1nc(NCc2cccc(Cl)c2)c2ccccc2[nH]1 | 9.5% | -2.1% | -9.1% | 56.1% | 0.7% | 2.7%
CC1=C(C#N)c2nc(N)c(C#N)c(C)c2/C1=C\c1ccc(C)cc1 | 35.5µM* | u | x | x | x | -3.1%[0.501 µM]
C=C(CN(C)C)C(=O)c1cc(OC)c(OC)cc1OC | x | x | 16.8µM* | u | 79.4µM* | x
COc1c(OC2OC(C(=O)O)C(O)C(O)C2O)cc(O)c2c(=O)cc(-c3ccccc3)oc12 (stereo not given) | 39.8µM* | -3.3% | -14.4% | 17.0% | u | -22.5%
O=C(CCc1ccccc1)NNC(=O)COc1ccc([N+](=O)[O-])cc1 | 22.0% | -3.0% | 0.6% | 42.6% | 12.4% | 23.3%
Cc1csc(NC(=O)Cn2nc(C)c([N+](=O)[O-])c2C)n1 | 14.2% | -5.1% | -10.3% | 13.3% | -12.8% | -3.4%
COc1ccc(CCNC(=O)c2ccc3c(c2)CCN3S(=O)(=O)c2ccccc2)cc1OC | x | -14.9% | x | 35.2% | -17.0% | u
Nc1nc2c(ncn2[C@@H]2O[C@H](CNCc3ccc4ncccc4c3)[C@@H](O)[C@H]2O)c(=O)[nH]1 | x | x | 0.3% | x | x | x
COCCSc1ccccc1C(=O)Nc1ccc(Cl)cc1 | u | u | -12.2% | 19.6% | u | 7.08µM*
CC1CN(C(=S)SCC(=O)c2ccc([N+](=O)[O-])cc2)CC(C)O1 (stereo not given) | 12.2% | u | -2.8% | -11.4% | -26.4% | 14.1µM*
CSc1ccccc1NC(=O)c1cc(-c2cccnc2)nc2ccc(Br)cc12 | 44.7µM* | u | -8.1% | 6.7% | u | -2.7%[12.7 µM]
Cc1cc(OCc2nc3ccccc3s2)ccc1N | 20µM* | 39.8µM* | 10.6µM* | u | u | 10µM*
CC1CN(CC(O)COc2ccc(C(=O)c3ccccc3)cc2)CC(C)O1 (stereo not given) | 8.8% | -0.9% | -7.3% | 28.7% | -13.5% | -1.6%[59 µM]
Cn1c(=O)c2ccccc2n(CC(=O)NCCC2=CCCCC2)c1=O | -10.2% | -0.5% | -4.6% | 9.7% | 0.7% | 28.2µM*
Cc1ccccc1C(=O)NCC(C)NC(=O)c1ccccc1C (stereo not given) | x | x | -3.3% | 20.0% | 5.8% | x
CCOC(=O)c1cc2c(=O)n3ccccc3nc2n(Cc2ccco2)c1=NC(=O)c1ccccc1OC | 35.5µM* | -26.3% | -11.5% | 6.9% | u | -28.8%
CC(=O)N1c2ccccc2Oc2cc3ccccc3cc21 | -19.0% | 3.9% | -14.7% | 43.8% | 14.0% | -1.6%[59 µM]
O=C(CSc1nc2ccccc2[nH]1)c1ccc(Cl)s1 | -7.8% | -2.8% | -14.2% | 2.2% | -18.5% | u
SMILES | Sfp PPTase inh | BAZ2B inh | PLK1 PBD inh | HP1b binding inh | JMJD2A Tudor | G9a block
C=CCNc1nc(-c2ccc(O)c(C(N)=O)c2)cs1 | -12.6% | u | 2.99µM* | -14.3% | 14.1µM* | u
O=C(Cc1csc(NC(=O)Nc2ccc(Cl)cc2)n1)NCc1cccnc1 | x | u | -4.4% | 4.5% | -31.0% | u
CN(c1ccc(C(=O)NCc2ccco2)cc1)S(C)(=O)=O | 14.1% | -5.1% | u | -25.6% | u | 16.8%[12.7 µM]
O=C(O)c1ccccc1OS(=O)(=O)O | 3.1% | x | x | x | x | x
Cc1cc(-c2ccc(F)cc2)nc2cc(C(N)=O)nn12 | -22.7% | -6.8% | -17.6% | -1.9% | -26.7% | 56.2µM*
C=CCNC(=S)Nc1c(C(=O)OC)[nH]c2cc(OC)ccc12 | -4.3% | -21.5% | -18.4% | 34.1% | u | 11.2µM*
CCN1C(=O)/C(=C\c2cccc(OC(=O)c3ccco3)c2)SC1=S | 7.2% | 0.8% | -16.7% | u | u | -8.6%
COc1cc(OC)cc(-c2cc(N)n(S(=O)(=O)c3cccc4nsnc34)n2)c1 | 2.6% | u | -8.6% | -15.2% | u | u
Cc1ccc(S(=O)(=O)CCC(=O)N(CCCN2CCOCC2)c2nc3ccccc3s2)cc1 | x | -3.5% | -29.2% | 39.5% | -5.5% | 44.7µM*
CCOC(=O)c1c(C)[nH]c(C)c1S(=O)(=O)N(C)CC(=O)NCc1ccc(F)cc1 | 11.9% | -14.1% | -6.3% | 20.7% | -13.8% | 15.2%
Cc1ccc(Cc2c[nH]c(=S)s2)cc1 | u | u | 6.7µM* | -13.7% | u | 7.08µM*
CC(c1ccccc1)C1OCC(C[N+]2(C)CCCCC2)O1 (stereo not given) | 6.1% | -18.9% | -27.1% | u | 56.2µM* | u
Cc1ccc(C2=NOC(=O)/C2=C\c2ccc(C)o2)cc1 | 39.8µM* | 11.2µM* | 0.752µM* | 28.2µM* | 35.5µM* | x
Cc1onc(-c2c(Cl)cccc2Cl)c1C(=O)N1C(C)CCCC1C (stereo not given) | x | x | -18.9% | 18.1% | -3.4% | x
CC(/C=C1\SC(=S)N(CCC(=O)Nc2cccc(C(=O)O)c2)C1=O)=C\c1ccccc1 | -9.7% | 56.2µM* | 23.8µM* | 70.8µM* | u | 44.7µM*
O=C(CN1C(=O)NC2(CCCCC2)C1=O)Nc1nc2c(F)cc(F)cc2s1 | x | 4.5% | -18.2% | 22.4% | -20.0% | 50.1µM*
CCOc1ccc(Nc2ccc(S(=O)(=O)N3CCOCC3)cc2[N+](=O)[O-])cc1 | x | x | -1.7% | x | x | x
O=C(CNC(=O)c1nc[nH]c1C(=O)NCc1ccccc1)OCc1ccccc1 | 11.8% | -3.2% | -9.9% | 42.9% | -27.9% | 13.0%
CCOC(=O)c1cc(C(=O)Nc2sc3c(c2C#N)CCCC3)nn1C | 35.5µM* | 16.5% | 21.2µM* | -7.3% | -11.6% | 11.2µM*
CCN1C(=O)CC(C(=O)Nc2ccc(OC)cc2)SC1=Nc1ccc(C)c(C)c1 (stereo not given) | x | 6.3% | x | 26.5% | -3.8% | -3.5%[59 µM]
